Measured values reported in PubChem BioAssay (NCI).
This is part of a sample that, as a whole, favours compounds with a hit. Of some 83,000 tested, about 20% had one in any assay.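 Assay: single dose, 48 h. Readout: percent growth (0 = no net growth; negative = cell death). Active: <10.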 Unmarked numbers belong to inactive results. Active and inactive are the calls of the source.

Key:
Assay in all cases: NCI-60 one-dose screen, 48 h (100 = growth as untreated, 0 = no growth, -100 = all killed)
Conditions in all cases: 10 µM
[1] = system: NCI-H226 lung
[2] = system: HOP-62 NSCLC
[3] = system: HOP-92 NSCLC
[4] = system: NCI-H522 lung
[5] = system: A549/ATCC NSCLC
[6] = system: 786-0 renal
[7] = system: COLO 205 colon
[8] = system: DU-145 prostate
[9] = system: K-562 leukemia
[10] = system: MDA-MB-231 breast
[11] = system: RXF 393 renal
[12] = system: SF-268 CNS
[13] = system: SF-295 CNS
[14] = system: SF-539 CNS
[15] = system: UACC-257 melanoma
[16] = system: M14 melanoma
[17] = system: NCI-H460 lung
[18] = system: MALME-3M melanoma
[19] = system: NCI-H322M lung

Structure (SMILES) | growth [1] | growth [2] | growth [3] | growth [4] | growth [5] | growth [6] | growth [7] | growth [8] | growth [9] | growth [10] | growth [11] | growth [12] | growth [13] | growth [14] | growth [15] | growth [16] | growth [17] | growth [18] | growth [19] [%]
CCOc1ccccc1/C=N\N=C(\N)N/N=C/c1ccccc1OCC | 59.1% | 43.7% | 46.5% | 7.36% (active) | 39.4% | 21.4% | 28.9% | 46.1% | 16.3% | 52.5% | -1.54% (active) | 47.2% | 23.4% | 17.3% | 39.1% | 12.7% |  |  | 
Cc1nn(-c2ccccc2)c2nc(Cl)c(C=O)c(-c3ccccc3)c12 | 93.3% | 115% | 65.7% | 106% | 78.3% | 94.5% | 121% | 101% | 77.3% | 96.5% | 105% | 90.2% |  |  | 98.3% |  | 94% |  | 
COc1ccc(/C=C2\CCCC3=C2NC(N)=NC3c2ccc(OC)c(OC)c2)cc1OC (stereo unspecified) | 34.1% | 57% | 75% | 16.7% | 58.8% | 94.3% | 46% | 76.7% | 56% | 74% | 20.9% | 63.8% | 70.7% | 85.2% | 46.2% | 57.3% | 64.6% | 52.5% | 
CC[C@@H](C(=O)[C@H](C)[C@H](O)[C@@H](C)[C@H]1O[C@H]([C@@H](CC)C(=O)N(CC)CC)CC[C@H]1C)C1O[C@]2(C=C[C@@H](O)[C@]3(CC[C@@](C)([C@H]4CC[C@](O)(CC)[C@H](C)O4)O3)O2)[C@H](C)C[C@@H]1C (stereo partly specified) | 7.49% (active) | 16.7% | -26.2% (active) | 5.16% (active) | 20.9% | 33.5% | -20.2% (active) | 55.1% | 16.2% | 15.9% | 14% | 42.1% | -6.82% (active) | 38.2% | 12.4% | 11.7% | 12.5% | -20.1% (active) | 
COc1ccc(-c2cc(-c3ccc(OC)c(OC)c3)nc(SCCCC(=O)NO)n2)cc1 | -15.3% (active) | -13.3% (active) | -28.6% (active) | 2.7% (active) | -0.0794% (active) | -20.8% (active) | -12.4% (active) | -2.45% (active) | 7.32% (active) | -10% (active) | -46.6% (active) | 2.03% (active) | -36.8% (active) | 1.28% (active) | 9.39% (active) | -41.5% (active) | -4.97% (active) | -6.87% (active) | 
Cc1cccc(N=Cc2ccccc2O)c1C | 104% | 103% | 97.3% | 114% | 88.2% | 94.5% | 106% | 126% | 98.3% | 102% | 110% | 116% | 106% | 102% | 94.6% | 105% | 114% | 91.7% | 
O=c1oc2c(cc1-c1ccc(F)cc1)C(O)Oc1ccccc1-2 (stereo unspecified) | 105% |  | 48.8% |  | 88.9% |  | 101% | 98.1% | 66.7% | 77.8% | 93.9% | 81.4% | 84.2% | 74.4% | 84.1% |  | 80.8% | 58.4% | 83.1
CCOC(=O)C1=CSC2=NC3=C(CCC/C3=C\c3ccc(Cl)cc3)C(c3ccc(Cl)cc3)N12 (stereo unspecified) | 92.2% | 115% | 96.2% | 93.5% | 96.5% | 101% | 105% | 92.7% | 92.7% | 94.5% | 78.8% | 90.8% | 104% | 103% | 85.7% | 92.5% | 102% | 103% | 
CC(=O)C1N=NCC1c1ccccc1 (stereo unspecified) | 98% | 112% | 73.8% | 88.5% |  | 110% | 114% | 110% | 80.4% | 97.9% | 106% | 104% | 95.4% | 103% | 110% |  | 98.8% | 95.2% | 
